This is an account of results in PubChem BioAssay (NCATS).

Molecules are shown by their SMILES. Results filed as inconclusive are left out. Unmarked numbers belong to inactive results. The source made the active and inactive calls. Calls follow the shape of the dose curve; as a rule, active = well fitted inhibition curve with a large enough effect; inconclusive = small, poorly fitted or top-dose-only effect; inactive = flat fitted curve, though single readings scatter.
% is scaled to controls: 0 for no effect and ±100 for the full control effect.

Chain of Calcium and integrin-binding protein 1 (Homo sapiens) (Q99828 whole entry, looked up): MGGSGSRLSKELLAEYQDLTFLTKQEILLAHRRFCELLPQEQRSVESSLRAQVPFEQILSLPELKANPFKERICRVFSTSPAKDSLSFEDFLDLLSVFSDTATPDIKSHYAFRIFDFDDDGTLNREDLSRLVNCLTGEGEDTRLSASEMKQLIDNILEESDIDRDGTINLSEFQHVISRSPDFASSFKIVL

This test has as its target Calcium and integrin-binding protein 1 (Homo sapiens) (UniProt Q99828). In words: Primary qHTS for Identification of Calcium Integrin Binding Protein 1 (CIB1) Competitor (AID 1508620).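 Also: GST tagged CIB1 binding a fluorescein labelled alphaIIb integrin peptide tracer; top concentration of the series differs between compounds.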 The note with it: CIB1-GST / FITC-alphaIIb peptide fluorescence polarization; series mostly up to 57.7 µM; activity change, negative = inhibition: at the top concentration. An excerpt:
Assay Provider: Ulhas P. Naik, PhD Sidney Kimmel Medical College Thomas Jefferson University, Philadelphia, PA Primary function of platelets is to maintain hemostasis. At the site of vascular injury, platelets adhere to adhesive proteins such as collagen and von Willebrand factor. Adherent platelets are activated and generate soluble platelet agonists such as thrombin, ADP and thromboxane A2. Following exposure of circulating platelets to these agonists, results in platelet shape change, granule secretion and activation of platelet integrin alphaIIb-beta3. Ligand binding to activated integrin alphaIIb-beta3 triggers outside-in signaling, leading to platelet aggregation, stabilization of platelet plug, and clot retraction. Upon atherosclerotic plaque rupture also causes platelet plug formation, which underlies a number of cardiovascular diseases such as myocardial infraction and stroke. A number of anti-platelet drugs such as aspirin, clopidogrel, prasugrel, vorapaxar, and eptifibatide are currently available to prevent the thrombotic complications. However, these anti-platelet agents have several limitations including inherent variability in individual responses, developing resistance, and serious bleeding side effects. For these reasons they are not suitable for long-term protection. Based on the experiences with current anti-platelet drugs, it appears that the most useful therapeutic approach is to intersect the secondary responses such as integrin outside-in signaling or recruitment of platelets by TxA2 and secreted ADP. Compounds, which can largely preserve the primary hemostatic function of platelets but inhibit secondary response will be most desired therapeutic agents for treatment of cardiovascular disease. CIB1 is a calcium integrin binding protein, which specifically interact with the alphaIIb subunit of integrin alphaIIb-beta3. Binding of CIB1 to alphaIIb regulates the outside-in signaling in platelets, which is needed for thrombus stabilization and thrombus growth. […] Therefore, we propose that discovery of a small molecule that can prevent the association of CIB1 and alphaIIb-beta3 will be a potential anti-platelet agent that can block the thrombus formation without undue effect on hemostasis. Reference: [1] Naik MU, Nigam A, Manrai P, et al. CIB1 deficiency results in impaired thrombosis: the potential role of CIB1 in outside-in signaling through integrin alpha IIb beta 3. J Thromb Haemost.
PROTOCOL TABLES SEQUENCE No. (1, 2, 3, etc.); […] (e.g., Cells, Incubation, Reagent, etc.); VALUE and DESCRIPTION. 1; Reagent; 3 uL; Protein or buffer (4/3x) 2; Compound; 46 nL; Control inhibitor / compound library 3; Time; 15 min; Room temperature incubation 4; Reagent; 1 uL; Fluorescent labeled peptide (4x) 5; Time; 1000 rpm; Centrifuge 6; Time; 15 min; Room temperature incubation 7; Detection; Ex 480/ Em 540; ViewLux Fluorescence Read NOTES (numbers refer to sequence above) 1; Protein Mixture: C1B1-GST (final concentrations of 1 uM). […] 3; Room temperature incubation. 4; Fluorescent Labeled Peptide: FITC-aIIb (final concentration of 100 nM). Sequence of alphaIIb peptide: Acetyl-[…]-FITC (purity is 95.83%). 5; Centrifuge 1000 rpm (164 g) for 15 seconds. 6; Room temperature incubation. 7; ViewLux Fluorescent Polization Read: excitation = 480(20) / emission = 540(25) S and P; FITC Dichroic mirror.
On the technique in general: qHTS replaces the single test concentration by a dilution series.
`NC1=N[C@@]2(c3cc(NC(=O)c4ccc(F)cn4)ccc3F)COC[C@@H]2CS1`: the “activity change, negative = inhibition” value is -2.04%.
For the compound `Oc1ccc(C2CCN(c3ccnc4ccccc34)CC2)cc1O`, the “activity change, negative = inhibition” value is -4.54%.
For the compound `CC1(C)S[C@H]2[C@H](NC(=O)[C@@H](N)c3ccc(O)cc3)C(=O)N2[C@@H]1C(=O)O`, the “activity change, negative = inhibition” value is -0.606%.
In the case of `COc1cc(N2CCC(N3CCN(C)CC3)CC2)ccc1Nc1ncnc(Nc2ccccc2S(=O)(=O)C(C)C)n1`, the Potency result is “inactive”.
On to `N[C@@]1(C(=O)O)CS(=O)(=O)[C@H]2[C@H](C(=O)O)[C@H]21`, for which the “activity change, negative = inhibition” value is 3.79%.
Regarding `CO[C@H]1C(=O)[C@]2(C)[C@@H](OC)C[C@H]3OC[C@@]3(OC(C)=O)[C@H]2[C@H](OC(=O)c2ccccc2)[C@]2(O)C[C@H](OC(=O)[C@H](O)[C@@H](NC(=O)OC(C)(C)C)c3ccccc3)C(C)=C1C2(C)C`, the “activity change, negative = inhibition” value was 2.82%.
`CC(C)C(=O)Nc1ncc(-c2cc(C(F)F)nn2-c2c(Cl)cccc2Cl)s1`: the Potency entry was “inactive”.
As for `COc1cccc(-c2cc(=O)c3ccccc3o2)c1N`, the “activity change, negative = inhibition” value is -1.3%.
On to `N#Cc1ccc(NC(=O)Nc2ccccc2Br)c2n[nH]nc12`, for which the “activity change, negative = inhibition” value is -7.08%.
As for `COc1cc(NC(=O)c2ccc(-c3ccc(Cl)cc3)o2)cc(OC)c1`, the “activity change, negative = inhibition” value was 3.89%.
Same read-out and setting: the same measure for `O=c1c(O)c(-c2ccc(O)cc2)oc2cc(O)cc(O)c12`: -5.95%.
For `O=C(NCCN1CCOCC1)c1ccc(Cl)cc1`, the “activity change, negative = inhibition” value was -1.28% [at 114 µM].
On to `O=c1cc(N2CCOCC2)oc2c(-c3cccc4c3sc3ccccc34)cccc12`, for which the “activity change, negative = inhibition” value is 2.85%.
Turning to `COc1cccc([C@@H](C)NCCCc2ccccc2Cl)c1`, the “activity change, negative = inhibition” value was -19.5%.
With `O=C1NC(=O)C(=Cc2ccc3c(c2)OC(F)(F)O3)S1`, the “activity change, negative = inhibition” value is -15.8%.
In the case of `O=c1[nH]cnc2c1ncn2[C@H]1CC[C@@H](CO)O1`, the Potency result is “inactive”.
For `NC1CCC(Nc2nc(Nc3ccc(C(=O)N4CCCCC4)cc3)c3ncn(-c4cccc(F)c4)c3n2)CC1` (stereo not given), the “activity change, negative = inhibition” value was 0.816%.
On the same count and under the same terms, the same measure for `NC(=O)[C@@H](CCC(F)(F)F)N(Cc1ccc(-c2ncon2)cc1F)S(=O)(=O)c1ccc(Cl)cc1`: -0.533%.
Consider `Cc1c(O)cccc1C(=O)N[C@@H](CSc1ccccc1)[C@H](O)CN1C[C@H]2CCCC[C@@H]2C[C@@H]1C(=O)NC(C)(C)C`, for which the “activity change, negative = inhibition” value was -5.78%.
On to `NS(=O)(=O)c1cccc2c1C(=O)c1cccc(O)c1C2=O`, for which the “activity change, negative = inhibition” value is -10.2%.
Consider `O=C1NC(=O)C(c2ccccc2)(c2ccccc2)N1`, for which the “activity change, negative = inhibition” value was -8.56% [at 114 µM].
Take `CC(C)(Cc1ccc2ccccc2c1)NC[C@@H](O)COc1cccc(Cl)c1C#N`: the “activity change, negative = inhibition” value is -5.08%.
Same read-out and setting: the same measure for `COc1cc(O)c2c(c1)C(=O)c1cc(C)cc(O)c1C2=O`: -2.81% [at 30.2 µM]; for `CC(C)OC(=O)CCCC=CC[C@@H]1[C@H](C=C[C@@H](O)COc2cccc(C(F)(F)F)c2)[C@H](O)C[C@@H]1O`: -4.98%.
For the compound `CC#CCn1c(N2CCC[C@@H](N)C2)nc2c1c(=O)n(Cc1nc(C)c3ccccc3n1)c(=O)n2C`, the “activity change, negative = inhibition” value is -1.22%.
Still for that read-out and setting: the same measure for `CC(=O)Oc1cc2c(s1)CCN(C(C(=O)C1CC1)c1ccccc1F)C2` (stereo not given): -6.16%; for `COc1ccc(-c2oc3c(CC=C(C)C)c(OC4O[C@H](CO)[C@@H](O)[C@H](O)[C@@H]4O)cc(O)c3c(=O)c2OC2O[C@@H](C)[C@H](O)[C@@H](O)[C@@H]2O)cc1` (stereo not given in full): -2.85%.
With `CC1(C)CCC(CN2CCN(c3ccc(C(=O)NS(=O)(=O)c4ccc(NCC5CCOCC5)c([N+](=O)[O-])c4)c(Oc4cnc5[nH]ccc5c4)c3)CC2)=C(c2ccc(Cl)cc2)C1`, the “activity change, negative = inhibition” value is -15.2%.
For the compound `O=C1C[C@@H](c2ccc(O)cc2)Oc2cc(O)cc(O)c21`, the “activity change, negative = inhibition” value was -1.82%.
As for `CC1(C)CCC2=C(O1)c1ccccc1C(=O)C2=O`, the “activity change, negative = inhibition” value was -1.26%.
Same read-out and setting: then `CCN(CC)CCOC(=O)c1ccc(N)cc1`, with 4.46% [at 114 µM]; and `Cc1ccc([C@@H]2O[C@H](CO)[C@@H](O)[C@H](O)[C@@H]2O)cc1Cc1ccc(-c2ccc(F)cc2)s1`, with 1.09%.
Consider `NC[C@@H]1O[C@@H](O[C@H]2[C@@H](O)[C@H](O[C@@H]3[C@@H](O)[C@@H](N)C[C@H](N)[C@H]3O[C@H]3O[C@H](CN)[C@@H](O)[C@@H](O)[C@H]3N)O[C@H]2CO)[C@H](N)[C@@H](O)[C@@H]1O`, for which the “activity change, negative = inhibition” value was -1.97%.
Same read-out and setting: the same measure for `O=C1NC(=O)C(=Cc2ccc3nccnc3c2)S1`: -9.4% [at 30.2 µM].
On to `COc1cc2nc(-c3ccc(N4CCN(C)CC4)cc3)nc(NCCN3CCOCC3)c2cc1OC`, for which the “activity change, negative = inhibition” value was -0.205% [at 114 µM].
With `Cc1c[nH]c(C=C2C(=O)Nc3ccccc32)c1CCC(=O)O`, the “activity change, negative = inhibition” value is 9.33%.
Same read-out and setting: then `O=C1c2ccccc2-[n+]2ccc3c([nH]c4ccccc43)c21`, with -17.7%.
For `CO[C@H]1C=CO[C@@]2(C)Oc3c(C)c(O)c4c(O)c(c5c(c4c3C2=O)NC2(CCN(CC(C)C)CC2)N=5)=NC(=O)C(C)=CC=C[C@H](C)[C@H](O)[C@@H](C)[C@@H](O)[C@@H](C)[C@H](OC(C)=O)[C@H]1C`, the “activity change, negative = inhibition” value is -12.4% [at 114 µM].
For the compound `O=C(O)Cc1cccc2ccccc12`, the Potency entry is “inactive”.
Turning to `CN(C)Cc1cccc(N=C(c2ccccc2)c2c(O)[nH]c3cc(C(=O)N(C)C)ccc23)c1`, the “activity change, negative = inhibition” value was 1.95%.
